Sampled rows, rich in hits. Any-hit rate of the full collection: about 1.3%.
BRCA1 expr up – BRCA1 expression activation. 380,000 tested, 1.1% active. AID 624202. MCF7-BRCA1-FFLuc reporter, luminescence, 48 h; response scale: scaled: vehicle 0%, 10 µM genistein 100%. Potency, µM (highest dose often 46.1 µM), inactives show top-dose activation, actives largely listed as activators; active = well fitted activation curve with a large enough effect; inconclusive = small, poorly fitted or top-dose-only effect; inactive = no such curve, though single readings can be large or run the other way; note: potency is the fitted concentration of half-maximal effect; nearly all actives have a fitted effect of over 80% in size
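48 h compound treatment of MCF7-BRCA1-FFLuc cells (phenol-red free MEM, 37 °C), then 15 min with luciferase substrate and luminescence imaging.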
IL2 activator – activates IL-2 in a cell-based reporter assay. IL-2 activation reporter assay, cell-based qHTS; stimulated with anti-CD3/CD4/CD28 beads; in transgenic mouse T cells. activation, % (series mostly up to about 46 µM). 360,000 tested, 0.065% active. AID 652025; note: 0% is about no effect
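Quantitative HTS in unstimulated transgenic mouse T cells, with memory T cells as non-tolerant control and PMA/ionomycin as tolerance-bypass control. Compound pretreatment lasted 60 minutes before 18 h bead stimulation; EGFP/DsRed fluorescence read.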
PKM2 act – increases activity of human pyruvate kinase M2 | purified PKM2, Kinase-Glo ATP luminescence, activation; response scale: 0% is enzyme alone, no compound | Potency, µM (titrated, usually from 57.5 µM), without a hit: at the highest dose activation, hits mostly activators | 260,000 tested, 0.34% active; active = well fitted activation curve with a large enough effect; inconclusive = small, poorly fitted or top-dose-only effect; inactive = no such curve, though single readings can be large or run the other way; note: potency is the fitted concentration of half-maximal effect; % is set by controls: 0 for no effect and ±100 for the full control effect; nearly all actives have a fitted effect of over 55% in size
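ATP formation by purified human PK-M2, quantified via coupled luciferase luminescence after 1 h at room temperature with 0.1 mM ADP and 0.5 mM PEP final.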
TRPML1 agonist – activates the human TRPML1 channel. activation, % (concentration not given with the values). Q9GZU1. TRPML1-expressing cells, Ca2+ dye fluorescence, FDSS. 410,000 tested, 0.12% active; note: 0% is about no effect
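Cells: TRPML1-DL, 1X Tet inducer, ~16 h at 37 degrees C/5% CO2. Dye: ABD Ca8 no-wash + quencher, 45-90 min RT. Read: 10 s baseline, compound add, 110 s agonist phase; 54-4 EC80 (4uM final), 110 s antagonist phase.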
PTAP TSG101 blk – blocks PTAP/TSG101 interaction to inhibit HIV-1 budding. 340,000 tested, under 10 active. AID 493005. Q99816. Potency, µM (titrated, usually from 115 µM), for inactives: top-dose activity change, negative = inhibition, usual class: inhibitors. Fluorescence polarization, FITC-PTAP peptide / Tsg101 binding; active = well fitted inhibition curve with a large enough effect in the main read-out, with a control signal flat, not every such curve was filed as active; inconclusive = small, poorly fitted or top-dose-only effect, or effect the other way, or a change in a side signal; inactive = no such curve, though single readings can be large or run the other way; note: potency is the fitted concentration of half-maximal effect; % of control where 0% means no effect
Target sequence (Q99816 whole entry, looked up): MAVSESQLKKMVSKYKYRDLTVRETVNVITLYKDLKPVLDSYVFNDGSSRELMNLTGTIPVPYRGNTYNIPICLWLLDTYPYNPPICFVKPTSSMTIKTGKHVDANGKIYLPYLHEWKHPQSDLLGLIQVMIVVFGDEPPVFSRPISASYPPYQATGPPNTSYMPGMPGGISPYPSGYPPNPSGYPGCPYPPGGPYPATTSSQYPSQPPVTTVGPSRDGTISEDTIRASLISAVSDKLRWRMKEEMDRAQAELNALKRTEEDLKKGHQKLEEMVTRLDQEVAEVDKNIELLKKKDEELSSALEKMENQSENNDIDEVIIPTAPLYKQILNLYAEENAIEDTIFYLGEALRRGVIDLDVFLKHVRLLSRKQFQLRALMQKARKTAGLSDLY
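Steps: Tsg101 binding domain dispensed (10 uM final), compounds pinned in DMSO, FITC-labeled PTAP-motif peptide added (50 nM final); after 20 min binding at room temperature, polarization measured.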
TRPML1 blocker – human mucolipin-1 channel inhibition; Q9GZU1; TRPML1-inducible cells, Ca2+ dye fluorescence, FDSS; stronger effect = lower value; inhibition of EC80 agonist-evoked calcium signal; 390,000 tested, 0.02% active; activity change, negative = inhibition, % (no concentration beside the values); in the data active = activity change below about -50%; inconclusive = between about -30% and that limit;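 note: stimulus is agonist 54-4 at its EC80 concentration; % is set by controls: 0 for no effect and ±100 for the full control effect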
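Tet-induced TRPML1-DL cells loaded with Ca8 no-wash calcium dye were read kinetically on FDSS. Compound addition was followed by EC80 agonist 54-4 (4 uM final); inhibition was read over 110 s.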
* = called active by the depositor; ? = inconclusive; / = not tested or not shown. Cut-off read from the data, not from the text of the source, unless noted: active = activation above about 50%; inconclusive = mostly about 30% to 49%; inactive = weaker than that.

SMILES	BRCA1 expr up	IL2 activator	PKM2 act	TRPML1 agonist	PTAP TSG101 blk	TRPML1 blocker
COc1ccc(OC)c(NC(=O)CSc2ncc3c(n2)-c2ccccc2N(C)S3(=O)=O)c1	/	/	/	1	/	46
CC(C)NC(=O)c1cc2c(Cl)nc3ccccc3c2s1	5%	/	/	0	/	-15
COc1cc(N2C(=O)C=CC2=O)c(OC)cc1Cl	-39%	-4	8.9µM*	2	0%	41
CCn1cnc2cc(NC(=O)c3ccc(C)cc3)ccc21	4.5µM*	7	-15%	2	0%	19
CCc1nc2oc3cc(OC)ccc3c(=O)c2c(=O)n1Cc1ccco1	-26%	1	25µM*	-1	-6%	7
Cc1ccc(NC(=O)c2cc3c([nH]c2=O)CC(c2ccccc2)CC3=O)cc1 (stereo not given)	0%	/	/	-1	/	/
COc1cccc(OC)c1OC(=O)C1CC(=O)N(c2ccc3c(c2)OCCO3)C1 (stereo not given)	-7%	0	/	0	-5%	-7
Cc1noc(/C=C/c2ccco2)c1S(=O)(=O)N1CCC(C(=O)N2CCc3ccccc3C2)CC1	-59%	13	20µM*	3	2%	-13
Cc1ccc(SCC(=O)Nc2ccccc2C(=O)O)cc1	4.5µM*	-2	-16%	1	-5%	30
CCOC(=O)c1cnn(-c2ncnc3c2oc2ccccc23)c1N	3.2µM*	-2	0%	2	2%	22
O=C(NCCN1C(=O)S/C(=C\c2cccs2)C1=O)c1ccc(=O)[nH]c1	/	/	4.5µM*	/	/	/
Cc1nc2ccc(NC(=O)CCC3CCCC3)cc2s1	11µM*	-1	0%	2	1%	1
Cc1ccc(Nc2ccc(N3CCN(C(=O)c4cccc([N+](=O)[O-])c4)CC3)nn2)cc1	/	/	/	6	/	-3
O=C(Nc1cccc2cccnc12)c1ccc(Br)cc1	-16%	/	/	2	/	1
Cc1nc(-c2ccc3c(c2)OCCCO3)cs1	2.5µM*	-1	-4%	-1	1%	-26
CN(C)c1ccc(/C=C/c2ccnc3ccccc23)cc1O	13%	/	/	24	/	/
Cc1ccc(C(c2nc3ccccc3[nH]2)n2c(-c3ccccc3)nc3ccccc32)cc1 (stereo not given)	4.5µM*	-1	/	0	/	/
O=C(NCc1cccs1)c1ccccc1	18%	1	0%	0	-9%	10
O=C(Nc1ccc2oc(-c3ccccc3)nc2c1)c1cccnc1	2.8µM*	0	-9%	-1	-7%	-5
Cc1ccc2[nH]c(C)c(/C=C/c3cc[n+](C)cc3)c2c1	-50%	159*	/	10	?	7
CCN(CC)CCCOc1cc2nc(N3CCCN(C)CC3)nc(NC3CCN(C)CC3)c2cc1OC	-27%	/	/	0	/	/
CCCCN(CCC(=O)O)c1ccc(/C=C/c2ccnc3ccccc23)cc1	/	/	/	99*	/	/
OCc1ccc(N=Nc2ccccc2)cc1	3.2µM*	1	/	1	-1%	1
CC1(C)CN(c2ccc(Br)cc2Br)C1=O	0%	-1	1%	1	-5%	0
Nc1nc(Nc2ccccc2)sc1C(=O)c1ccccc1	-28%	-6	1%	3	-3%	12
SMILES	BRCA1 expr up	IL2 activator	PKM2 act	TRPML1 agonist	PTAP TSG101 blk	TRPML1 blocker
COc1ccc(CCNC(=O)Cn2nc(C)n3c(cc4occc43)c2=O)cc1OC	15%	/	/	0	/	-3
Cc1cc(C(=O)CSc2ccc(Cl)cc2)cc(C)c1OC(=S)N(C)C	5µM*	0	0%	1	-3%	10
Oc1ccc(-c2csc(Nc3ncccn3)n2)cc1	?	4	-4%	1	0%	-15
Clc1ccc(C2=NNC(=NCC3CCCO3)SC2)cc1 (stereo not given)	2.5µM*	0	0%	-1	0%	12
CC(C)(C)C(=O)NC(=S)NNC(=O)c1sc2ccccc2c1Cl	-93%	0	-1%	71*	2%	0
COc1cc(CCC(C)=O)ccc1OC(=O)c1c(F)cccc1Cl	8.9µM*	5	7%	1	-3%	4
COc1cccc(-c2ccc(-c3noc(-c4ccccc4F)n3)c(OC)n2)c1	10µM*	0	7%	-1	-1%	11
COCC(C)NC(=O)c1noc2c1CCc1cc(OC)ccc1-2 (stereo not given)	?	0	-7%	0	-4%	-7
COc1ccc2sc(NC(C)=O)nc2c1	?	3	-3%	0	-1%	-20
N#Cc1ccc(Cn2ccnc2C(=O)Nc2ccccc2)cc1	59%	-3	-6%	0	-3%	10
COc1c(C)cccc1C(=O)Nc1ccc(CN2CCOCC2)cc1	2.5µM*	0	-7%	0	-4%	19
CC(=O)N/N=c1\sc2ccccc2n1C	-9%	0	0%	1	-2%	0
COc1cc(/C=C2\SC(=Nc3ccc(Cl)c(C(=O)O)c3)NC2=O)c(Br)c(Br)c1O	-13%	0	-29%	67*	?	-4
O=C(c1cc(-c2ccc(F)cc2)on1)N1CCCc2ccccc21	39%	0	1%	2	-3%	7
O=C(CSc1nc2ccccc2s1)CSc1nc2ccccc2s1	-2%	1	-5%	-1	0%	-12
CCCOC(=O)c1ccc(NC(=O)Cc2csc(C)n2)cc1	/	/	/	4	/	-7
O=C(N/N=C1\CCc2ccccc21)c1ccccc1Cl	2µM*	-1	0%	-1	-1%	-9
Cc1cc2nc(-c3ccc(SCc4ccc(C(=O)O)cc4)nc3)[nH]c2cc1C	11µM*	0	22%	-1	-5%	20
O=C(Nc1ccc2oc(-c3cccnc3)nc2c1)c1ccc(-c2ccccc2)o1	/	/	/	1	/	2
Oc1ccc(Cl)cc1C1C=C(c2ccc3c(c2)OCO3)NC(c2ccc(Br)cc2)N1 (stereo not given)	0%	/	/	3	/	/
Ic1ccc(/C=C2\C=Cc3ccccc32)cc1	12%	/	/	0	/	/
CC/C(=N/Nc1cccc(C)c1)c1cnnc(SC)n1	-53%	190*	7%	2	?	-9
Cc1ccc(-n2c(C)cc(/C=C3\SC(=O)NC3=O)c2C)cc1	?	0	/	1	1%	-8
COc1ccccc1OCc1cc(-c2ccccc2)no1	2.8µM*	-3	3%	2	4%	1
Cc1ccc(C(=O)N2CCc3ccccc32)cc1	11µM*	3	-12%	0	-3%	0
CN1\C(=C/C=C/C=C/C=[N+](C)C)C(C)(C)c2ccccc21	-57%	-1	/	86*	50%	5
COc1ccc(NC(=O)CN(C)S(=O)(=O)c2ccc(Cl)cc2)c([N+](=O)[O-])c1	5%	2	1%	2	-2%	14

From PubChem
